Assay results as given in PubChem BioAssay (EPA / NIEHS).
The source made the active and inactive calls. Rule for the calls: active = hit-call score of the fitted dose curve at least 0.9, where 1 is the maximum; inactive = score below 0.9.

Test: ATG_AP_1_CIS: Attagene CIS-FACTORIAL HepG2 Assay for human Activator Protein 1 (AP-1) (AID 2282931)
Details: HepG2 Attagene cis-factorial AP-1 reporter mRNA; actives raise or lower the signal
Procedure: ATG_CIS is a cell-based, multiplexed-readout assay that uses HepG2, a human liver cell line, with measurements taken at 24 hours after chemical dosing in a 24-well plate.ATG_AP_1_CIS is one of 52 assay component(s) measured or calculated from the ATG_CIS assay. It is designed to make measurements of mRNA induction, a form of inducible reporter, as detected with fluorescence intensity signals by Reverse transcription polymerase chain reaction (RT-PCR) and Capillary electrophoresis technology.Data from the assay component ATG_AP_1_CIS was analyzed into 1 assay endpoint. This assay endpoint, ATG_AP_1_CIS, was analyzed with bidirectional fitting relative to DMSO as the negative control and baseline of activity. Using a type of inducible reporter, measures of mRNA for gain or loss-of-signal activity can be used to understand the reporter gene at the transcription factor-level as they relate to the gene FOS and JUN. Furthermore, this assay endpoint can be referred to as a primary readout, because this assay has produced multiple assay endpoints where this one serves a reporter gene function. To generalize the intended target to other relatable targets, this assay endpoint is annotated to the dna binding intended target family, where the subfamily is basic leucine zipper.
Human liver HepG2 cells are transiently transfected with multiple reporter transcription units (MRTUs) in 6-well plates using FuGene 6 reagent (Roche; 3 ml FuGene/1 mg DNA). The MRTU constructs are regulated by a cis-regulating element (promoter). […] A major difference between the CIS and TRANS system is that in CIS activities of endogenous TFs are measured, whereas the TRANS assay evaluates changes in activities of exogenous, chimeric NR-Gal4 proteins. […] At the end of 24 hour incubation, total RNA was isolated using TriZol reagent (Invitrogen). The isolated RNA is then reverse-transcribed using oligo(dT) primer and Mo-MLV reverse transcriptase (Invitrogen) with DNAse I (Ambion) treatment for 30 min. The one-tenth of the produced cDNA was amplified by PCR using Taq DNA polymerase (Invitrogen) and two reporter sequence-specific primers. The PCR products were fluorescently labeled by primer extension with 6-arboxyfluorescein (6-FAM) 5'-labeled reporter sequence-specific primer (2 min at 95 C, 20 s at 68 C and 10 min at 72 C) and these products were digested with 5U of HpaI (New England Biolabs) for 2h at 37 C. The fragments were purified using Qiaquick PCR columns (Qiagen), analyzed on an ABI 3130xL genetic analyzer (Applied Biosystems) with peak positions identified by using a set of X-rhodamine (ROX)-labeled MapMarker1000 molecular weight standards (BioVentures). The raw capillary electrophoresis data was processed using Attagraph software (Attagene).

Row | Structure (SMILES) | AC50 | outcome
1 | CCCCCC(=O)O[C@]1(C(C)=O)CC[C@H]2[C@@H]3CCC4=CC(=O)CC[C@]4(C)[C@H]3CC[C@@]21C | 36.5 µM (active) | 
2 | C[C@H](CCC(=O)O)[C@H]1CC[C@H]2[C@@H]3CC[C@@H]4C[C@H](O)CC[C@]4(C)[C@H]3CC[C@]12C |  | inactive
3 | CCCCOC(=O)C(C)OC(=O)CCC (stereo not given) |  | inactive
4 | CCOCC(C)O (stereo not given) |  | inactive
5 | CCCCOCCOCCOCCO |  | inactive
6 | CC(CO)(CO)[N+](=O)[O-] |  | inactive
7 | C=CC(=O)OCCCCCC |  | inactive
8 | CC(CCO)CC(C)(C)C (stereo not given) |  | inactive
9 | c1ccc(OCCOc2ccccc2)cc1 |  | inactive
10 | CCCCCCOc1ccc(O)cc1 |  | inactive
11 | CCCCCCCC(=O)N(C)C |  | inactive
12 | CC(C)Cc1ccccc1 |  | inactive
13 | O=c1cc[nH]cc1 |  | inactive
14 | OCCCO |  | inactive
15 | c1ccc(Cc2ccccc2)cc1 |  | inactive
16 | C=C(C)C(=O)OCCN(C)C |  | inactive
17 | CCCCOCC(C)OCC(C)O (stereo not given) |  | inactive
18 | Brc1cc(Br)cc(Br)c1 |  | inactive
19 | CCCC[N+](C)(CCCC)CCCC |  | inactive
20 | C1COCO1 |  | inactive

Row | Structure (SMILES) | AC50 | outcome
21 | CCC(C)C1CCCCC1=O (stereo not given) |  | inactive
22 | CN(C)c1ccc(C=O)cc1 |  | inactive
23 | CCOC(=O)CC1(C)OCC(C)O1 (stereo not given) |  | inactive
24 | CCCCN(CCCC)CCCCCCN(CCCC)CCCC |  | inactive
25 | CCCCCCOC(C)=O |  | inactive
26 | O=S(=O)(O)c1cc(S(=O)(=O)O)c2c(N=Nc3ccccc3)c(O)ccc2c1 |  | inactive
27 | CCCCCCC(O)CCOC(C)=O (stereo not given) |  | inactive
28 | Cc1ccc(C(C)(C)O)cc1 |  | inactive
29 | CCCCCCCCCCO[C@@H]1O[C@H](CO)[C@@H](O)[C@H](O)[C@H]1O |  | inactive
30 | CCCOC(=O)CC |  | inactive
31 | CC(=O)CC(=O)N(C)C |  | inactive
32 | C=C(C)C(=O)OCCC(C)OC(=O)C(=C)C (stereo not given) |  | inactive
33 | O=C(O)CS |  | inactive
34 | NCCN1CCNCC1 |  | inactive
35 | CC1COC(=O)O1 (stereo not given) |  | inactive
36 | S=c1[nH][nH]c(=S)s1 |  | inactive
37 | CC(=O)c1cccnc1 |  | inactive
38 | CC1(C)CC(=O)CC(C)(C)N1 |  | inactive
39 | NC(=O)NC(N)=O |  | inactive
40 | CC1=CCC(C(C)C)=CC1 |  | inactive
